Hit rate of the full screen: of about 410,000 compounds, about 7,200 (1.8%) were called active. Inconclusive results (about 7%) are left out. The call rests on the fitted dose curve; in most records, active means well fitted activation curve with a large enough effect; inconclusive means small, poorly fitted or top-dose-only effect, or another doubt; inactive means no such curve, though single readings can be large or run the other way. The sample as a whole holds a higher share of actives than the screen did.
Test: qHTS of TDP-43 Inhibitors; further: nearly all actives have a fitted effect of over 50% in size; on growth rescue (activation): % of control where 0% means no effect
Details: TDP-43 expressing yeast growth rescue, BacTiter-Glo, 24 h; series mostly up to 46.1 µM; growth rescue (activation): at the top concentration
In short: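 Luminescence from BacTiter-Glo reports growth of TDP-43-expressing yeast after 24 hr at 30 deg C with compound. Cells were raffinose-pregrown to mid-log, then seeded in galactose medium at OD600=0.02.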
Potency means the concentration at half of the fitted maximal effect.

Potency, inactive:
COc1cccc(-c2cnc3c(NC(C)=O)cc(-c4cccc(NC(C)=O)c4)cn23)c1

Potency, active:
CC(Nc1ccc([N+](=O)[O-])cc1[N+](=O)[O-])c1ccccc1 (configuration not stated) 12.6 µM
CSC(=S)N/N=C/c1c[nH]c2ccccc12 12.6 µM
CS(=O)(=O)N(CC(=O)Nc1ccc(Cl)c(Cl)c1)C1CCCCC1 15.8 µM
COC(=O)C1=CN(c2c(C)cc(C)cc2C)C(N)=C(C#N)C1c1cccc(F)c1 (configuration not stated) 22.4 µM
O=C(C1CCN(c2nnc(-n3cccc3)s2)CC1)N1CCc2ccccc2C1 35.5 µM
O=c1[nH]c2cc(Br)ccc2n2cccc12 10 µM
Cc1nc(NC(=O)c2ccc3c(c2)OCCO3)ccc1Br 12.6 µM
CC1(C)Cc2ccccc2/C(=C/C(=O)c2ccccc2)N1 12.6 µM
Cc1ccccc1C(=O)OC1OC(=O)C(Cl)=C1Nc1ccccc1 (configuration not stated) 22.4 µM
COCc1nc2ccccc2n1Cc1ccccc1Br 20 µM
CCOC(=O)C(=Cc1ccccc1)C(=O)c1ccccc1 6.31 µM
CCCCOc1ccc(NC(=O)CSCC(=O)OCC)cc1 12.6 µM
Cc1nc(Cl)cc(N/N=C/c2ccccc2)n1 7.94 µM
COc1ccc(Cl)cc1NC(=O)c1cccc(N2C(=O)C3CC=CCC3C2=O)c1 (configuration not stated) 11.2 µM
COc1ccc(-c2csc(-c3cccs3)n2)cc1OC 11.2 µM
Oc1ccc(-c2cccc(-c3ccc(O)cc3)c2)cc1 6.31 µM
COc1ccc(C(=O)NC2(C(F)(F)F)NC(=O)N(CCCc3ccccc3)C2=O)c(OC)c1OC (configuration not stated) 20 µM
COc1ccc(-c2cc(C(F)(F)F)nc(S(C)(=O)=O)n2)cc1OC 10 µM

Growth rescue (activation), inactive:
CCOC(=O)c1ccc(NC(=O)c2c(NCc3cccc(OC)c3)sc3c2CCC3)cc1 8.24%
O=C(NCCc1ccccc1)c1ccc2c(c1)N(Cc1ccc(F)cc1)C(=O)c1ccccc1S2(=O)=O 3.53%
Cc1ccc(F)cc1NC(=O)CCSc1nc(-c2ccco2)cc(C(F)(F)F)n1 0%
CC1CCC(N2CC(=O)N(CCC3=CCCCC3)C(c3ccc(F)cc3)C2=O)CC1 (configuration not stated) -22.5%
COc1cccc(NC(=O)C(=O)NCC(c2ccc3c(c2)OCO3)N2CCN(C)CC2)c1 (configuration not stated) 2.35%
COc1ccc(NC(=O)C2Cc3c(-c4cccc(NC(C)=O)c4)ccnc3O2)cc1OC (configuration not stated) 10.1%
Cc1ccc2oc(=O)c3cnn(CC(=O)N4CCN(c5cccc(Cl)c5)CC4)c3c2c1 17.5%
COc1ccccc1CNC(=O)C(=O)NCC(c1ccco1)S(=O)(=O)c1ccc(F)cc1 (configuration not stated) 18.5%
COc1ccc(CNC(=O)C2=Cc3cccc(OC)c3OC2)cc1OC 0% [at 9.22 µM]
C/C(Cc1ccccc1)=N\NC(=O)CNC(=O)c1ccc2c(c1)OCCO2 5.25%
COc1cccc(CN2CCc3nc(SCC(=O)Nc4ccccc4)[nH]c(=O)c3C2)c1 4.94%
CCOc1ccc(CNC(=O)C2CCCN(S(=O)(=O)N(CC)c3ccc(OCC)cc3)C2)cc1 (configuration not stated) 18%
O=c1cnnc(Nc2ccccc2)[nH]1 -16.7%
CC(Nc1ccc(-c2nc(-c3ccco3)no2)cc1[N+](=O)[O-])c1ccccc1 (configuration not stated) -6.77%
CCOC(=O)C1=C(NC(=S)NC(=O)c2ccccc2)c2ccccc2CC1(C)C 16.4%
Cc1ccc(Sc2ccc(NC(=O)c3ccc(F)cc3)cc2C#N)cc1 -20.1%
O=C(NCc1nnnn1-c1ccc(Cl)cc1)c1ccc2c(c1)OCO2 20.1%
O=C(Nc1ccccc1Br)c1cc(CN2CCCC2)on1 -6.37%
Cc1nnc(N2CCC(C(=O)Nc3ccc(F)cc3)CC2)c2nn(-c3ccc(Cl)cc3)c(C)c12 16%
Cc1ccsc1CN(C(=O)c1oc2ccc(Br)cc2c1C)C1CCS(=O)(=O)C1 (configuration not stated) 32.2%
COc1ccc(OCC(=O)NCCS(=O)(=O)N2CCN(c3ccc(F)cc3)CC2)cc1 -10.2%
COc1ccc(OC)c(-c2csc(-c3c(N)c(C(=O)c4ccccc4)n4ccccc34)n2)c1 12.1%
COc1ccc(C2Sc3ccccc3NC3=C2C(=O)c2ccccc23)c(OC)c1OC (configuration not stated) 0%
Cc1c(Cl)cccc1NC(=O)C(=O)NCCc1csc2nc(-c3ccccc3F)nn12 29.8%
CC(=O)c1cccc(Nc2ccc3cc(S(=O)(=O)N4CCC(C)CC4)ccc3n2)c1 26.4%
Cn1nc(-c2ccc(Cl)cc2)c2cc(C(=O)NCc3ccco3)sc21 19.9%
O=C(Nc1cccc(F)c1)[C@@H]1CCCN1 4.62%
COc1ccc(S(=O)(=O)Nc2cc3c(C(=O)OC(C)C)c(C)oc3c3ccccc23)cc1 14.5%
CC(C)c1ccc(OCC(=O)N(Cc2ccc(N(C)C)cc2)C2CCS(=O)(=O)C2)cc1 (configuration not stated) 11.6%
Oc1ccc(-c2[nH]ncc2-c2nc3ccccc3s2)c(O)c1 18.5%
COC(=O)c1ccc2nc(C3CCCCC3)c(Cc3cccc(F)c3)n2c1 12.6%
O=C(Cc1ccccc1)NCC1OCCc2ccccc21 (configuration not stated) 14.4%
CC(=O)c1ccc(OC(=O)N2CCOCC2)cc1 -20.1%
Cc1cc(NC(=O)c2cccc(Cl)c2)ccc1-c1cc2ccccc2oc1=O 0%
CSc1ccc(CCNC(=O)C2CCN(c3nnc(-n4cccc4)s3)CC2)cc1 0%
Cn1nccc1C(=O)NC1CCCc2c1cnn2-c1ccc(F)cc1F (configuration not stated) 10.7%
O=C(Nc1cc(-c2nc3ncccc3o2)ccc1Cl)c1ccco1 2.94%
Cc1ccc(-c2nc3c(Cl)cc(C(F)(F)F)cn3c2Cc2cccc(Cl)c2)cc1 28.6%
COc1ccc(CCNc2nc(-c3ccc(F)cc3)cc(C(F)(F)F)n2)cc1OC -15.4%
CCN(CCCNC(=O)c1cc2c(=O)n(CC)c3ccccc3c2s1)Cc1ccccc1 2.18%
COC(=O)c1cc(NC(=O)CCS(=O)(=O)c2cc(Br)cc3c2N(C(=O)C2CC2)CC3)cc(C(=O)OC)c1 11.2%
CCOc1ccc(-n2c(C)nc3c(cnn3-c3ccc(C)cc3)c2=O)cc1 17.3%
Cc1nc2nc(SCC(=O)N(Cc3ccccc3)C(C)C)nn2c(C)c1Cc1ccccc1Cl 11.2%
O=S(=O)(c1ccccc1)N1CCC(c2ccccc2)CC1 0.641%
Cc1ccc(OCCSc2nc(-c3cccs3)nc3cc(=O)[nH]n23)cc1Cl -4.89%
Cc1cc2n(n1)C(c1cc(C(C)(C)C)c(O)cc1O)Nc1ccccc1-2 (configuration not stated) 0%
CCOC(=O)c1cc(-c2ccccc2)n(CCC(=O)Nc2ccccc2CC)c1C -0.302%
Cc1ccccc1NC(=O)CN1C(=O)C(C)(C)c2ccccc21 21.2%
CCC(=O)N1CCc2cc(S(=O)(=O)NC(Cc3ccccc3)C(=O)NCc3ccccc3)ccc21 (configuration not stated) 16.9%
O=C(c1ccc(C(F)(F)F)cc1)N1CCC(c2nc(-c3ccc(S(=O)(=O)N4CCCC4)cc3)no2)CC1 7.52%
CCCCN(CC)CCCNC(=O)c1nn(C)c2c1CS(=O)(=O)c1ccccc1-2 1.93%
CCC(=O)Nc1ccc2nc(SCC(=O)N3CCc4ccccc43)sc2c1 -8.25%
COc1ccc(-c2nc(Cn3c(=O)cc(C)c4c(C)nn(-c5ccccc5)c43)c(C)o2)cc1OC -1.69%
CC(=O)c1ccc(NC(c2ccc(F)cc2)c2nnc(-c3ccccc3)o2)cc1 (configuration not stated) 1.24%
CCC(=O)N1CCc2cc(Br)cc(S(=O)(=O)CCC(=O)NCCc3ccc(OC)c(OC)c3)c21 -3.94%
CCOC(=O)C1C(=O)NC(N2CCN(c3ccccc3)CC2)=NC1c1ccco1 (configuration not stated) 1.54%
CC(C)OP(=O)(OC(C)C)C(Nc1ccccc1)c1cccc([N+](=O)[O-])c1 (configuration not stated) -9.78%
Cc1cc(NC(=O)c2ccc(-c3ccc(Cl)cc3)o2)cc(-c2nc3ncccc3o2)c1O 12.2%
Cc1ccc(N(CC(=O)NCc2ccc(Cl)cc2)S(=O)(=O)N(C)C)cc1 1.6%
Cc1nnc(SCc2cccc(Cl)c2)n(N)c1=O -2.32%
Cc1ccc(NC(=O)c2sc3nc(N)c(C#N)cc3c2N)cc1 1.81%
CCOc1ccc(Nc2nc3c(S(=O)(=O)c4cccc(Cl)c4)nnn3c3ccsc23)cc1 3.41%
O=C(CSc1nc2nccnc2c(=O)n1CCc1c[nH]c2ccccc12)Nc1ccccc1F 20.8%
CCOc1ccc(NC(=O)c2cnn(-c3ccccc3)c2-n2cccc2)cc1 -9.72% [at 9.22 µM]
CCCCc1ccc(NC(=O)NCc2cccnc2)cc1 6.28%
O=C(Nc1ccc(O)c(-c2nc3ccccc3o2)c1)c1ccc(-c2cccc(Cl)c2)o1 23.1%
CCOc1ccc(C2CC(=O)c3c([nH]c(C(=O)OCc4ccccc4)c3C)C2)cc1 (configuration not stated) 13.5%
FC(F)(F)c1cc(Nc2nc3ccccc3c3nncn23)ccc1Cl 0%
COc1cc2nc(NCC(C)c3ccccc3)n3nc(-c4ccccc4)nc3c2cc1OC (configuration not stated) -5.52%
CCCOc1ccc(C(=O)Nc2ccc3oc(-c4cccc(Cl)c4Cl)nc3c2)cc1 11.7%
COc1ccc(Br)cc1C1CC(=O)Nc2c1c(C)nn2-c1nc(C)cc(C)n1 (configuration not stated) 10.5% [at 9.22 µM]
COc1ccc(-c2nn(CC(=O)NC3CCCC3)c3c2cnc2ccc(F)cc23)cc1 22.7%
Cc1ccc2cccc(NC(=O)c3cccc4ccccc34)c2n1 27.2%
COc1cccc(CNC(=O)Cn2ncn3c(cc4ccccc43)c2=O)c1 8.84%
Cc1ccc(NC(=O)CN2C(=O)C(c3ccc(F)cc3)=NC23CCCCCC3)c(C)c1 7.76%
CCCCN(C)CCCNC(=O)CN1N=C(c2ccc(OC)cc2)CCC1=O -1.21%
CC1CCN(c2nc3ccc(C(=O)N4CCN(c5ccccc5)CC4)cc3s2)CC1 0%
CCNC(=O)c1cnn(-c2ccccc2)c1-c1ccccc1 11.8%

Source: PubChem BioAssay AID652104 (National Center for Advancing Translational Sciences (NCATS), 2013)
